Reference: PubChem BioAssay (NCI)
About 83,000 compounds went through this panel and 20% of them were active in at least one assay; those are over-represented in the sample as a whole.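 Cells were grown in 96-well plates and exposed to the test compound at a single concentration for 48 hours; results are reported as percent growth, with values below 10 considered active.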 Values without a mark were called inactive. Calls of active or inactive are those of the source.

Experiments:
Assay in all cases: NCI-60 one-dose screen, 48 h (100 = growth as untreated, 0 = no growth, -100 = all killed)
NCI-H23 lung = conditions: 10 µM unless noted
NCI-H322M lung = conditions: 10 µM unless noted
HOP-62 NSCLC = conditions: 10 µM unless noted
NCI-H460 lung = conditions: 10 µM unless noted
NCI-H522 lung = conditions: 10 µM
A549/ATCC NSCLC = conditions: 10 µM unless noted
786-0 renal = conditions: 10 µM unless noted
COLO 205 colon = conditions: 10 µM unless noted

SMILES	growth (NCI-H23 lung)	growth (NCI-H322M lung)	growth (HOP-62 NSCLC)	growth (NCI-H460 lung)	growth (NCI-H522 lung)	growth (A549/ATCC NSCLC)	growth (786-0 renal)	growth (COLO 205 colon)
COc1cc(CNCCN2C(=O)c3ccc4c5c(ccc(c35)C2=O)C(=O)N(CCNCc2cc(OC)c(OC)c(OC)c2)C4=O)cc(OC)c1OC	-89.3% (active)	-68.3% (active)	-78% (active)	-81.7% (active)	-60.3% (active)	-76.5% (active)	-93.6% (active)	-72% (active)
COc1cccc(C2CC(=O)Nc3cc4c(cc32)CCC4)c1OC (stereo not drawn)	59%	68%	60.5%	61.8%	60.9%	47.8%	79.6%	50%
CC1SC(c2ccc(Cl)cc2)N(CCc2cccs2)C1=O (stereo not drawn)	-0.245% (active)	21.7%	15.2%	-24.4% (active)	-48.9% (active)	1.08% (active)	-49.4% (active)	-60.5% (active)
Cc1oc2c(c1C(=O)N1CC[C@@H](N)C1)C(=O)c1c(c(O)c3ccccc3c1O)C2=O	45.3%	33.5%	31.9%	2.29% (active)	21%	12.4%	41%	13.1%
COc1cc(/C=C2\C(=O)Nc3ccccc32)cc(OC)c1O	66.4%	96%	64.4%	40.1%	8.78% (active)	67.9%	83.2%	112%
O=c1[nH]c(=S)c2c(n1CCCO)CCC2	99.8%	108%	104%	107%	88.4%	100%	102%	
CC1SC(c2cccc(Oc3ccccc3)c2)N(CCc2cccs2)C1=O (stereo not drawn)	-14.2% (active)	4.21% (active)	6.21% (active)	-64.2% (active)	-50.8% (active)	-9.36% (active)	-29.6% (active)	-60.1% (active)
O=C1C=CC(=O)N1CCCCCCCCCCN1C(=O)C=CC1=O	85.2%	109%	88.7%	96.1%	-60.7% (active)	97.4%	88.7%	65.7%
